# Most compounds without a hit are left out; they make up all but 12% or so of the library.
# KCC2 mod – KCC2 cotransporter modulators, thallium flux, primary screen, cell-based, HEK293 KCC2, FluoZin-2 fluorescence, MLSMR; KCC2 cells, thallium flux FluoZin-2 fluorescence; actives 2.2% (n = 190,000); B-score of Tl+ flux slope (higher = more flux/activation; lower = inhibition) at 10 µM; AID 1456, 2008;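 active = thallium flux slope and its plate-corrected score both differing from the plate sample mean at a set confidence after two filtering rounds, in either direction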;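 note: slope of fluorescence scaled to starting intensity during 10 to 20 s after thallium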
# Calpain2 inh – inhibitors of pig calpain II, primary screen, biochemical, fluorogenic peptide substrate, 1536-well; purified calpain II, 30 min; inhibition, % at 16 µM; actives 0.37% (n = 220,000);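 active = inhibition above about 50%, limit read from the data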
# WT yeast gro inh – growth inhibition of WT strain, primary screen, mitochondrial fusion inhibitor project, WT and mutant strains, chemical genetic | actives 2.1% (n = 190,000) | AID 1362, 2008 | inhibition, % at 10 µM | mitochondrial fusion phenotypic screen; in the data active = inhibition above about 58%; tested in S. cerevisiae
# L major viab – Leishmania major promastigote growth inhibition, primary screen. actives 9% (n = 200,000). Leishmania major promastigotes, resazurin fluorescence viability. AID 1063, 2008. inhibition, % at 10 µM; in the data active = inhibition above about 50%;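 note: promastigotes grown with compound for 44 hours at 28 °C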
# ROMK mod – ROMK potassium channel modulators, primary screen, cell-based, thallium flux, MLSMR library; AID 1918, 2009; Tet-inducible ROMK, thallium flux fluorescence; actives lie on both sides; actives 2% (n = 130,000); B-score at 10 µM; ATP-sensitive inward rectifier potassium channel 1 (Homo sapiens), P48048;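 active = signal ratio slope over the read window, or its plate-corrected B-score, at least 3 SD from the plate mean, either direction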;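 note: B-score of the F/F0 ratio slope over 7 to 12 s after thallium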
# Target sequence (P48048 whole entry, looked up): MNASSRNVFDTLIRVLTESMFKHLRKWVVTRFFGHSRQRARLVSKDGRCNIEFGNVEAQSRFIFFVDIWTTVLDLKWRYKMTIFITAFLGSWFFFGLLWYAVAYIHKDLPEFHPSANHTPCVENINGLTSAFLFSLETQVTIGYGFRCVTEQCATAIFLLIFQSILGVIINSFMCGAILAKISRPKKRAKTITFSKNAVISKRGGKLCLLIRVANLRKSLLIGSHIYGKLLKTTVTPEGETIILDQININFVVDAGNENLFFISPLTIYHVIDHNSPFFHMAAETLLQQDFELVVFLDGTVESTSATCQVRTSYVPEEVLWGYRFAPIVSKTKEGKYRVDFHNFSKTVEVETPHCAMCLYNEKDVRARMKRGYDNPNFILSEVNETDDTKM
# An asterisk follows results filed as active; x = no result given.
SMILES,KCC2 mod,Calpain2 inh,WT yeast gro inh,L major viab,ROMK mod
CC(C)(C)C(C(Oc1ccc(Cl)cc1)n1cncn1)n1nnnc1C(c1cccc(Cl)c1)N1CCCCC1 (stereo not drawn),-0.415,-69.7,50.3,65.1*,x
O=C(CC1C(=O)NCCN1Cc1cccc(Oc2ccccc2)c1)NCCc1ccncc1 (stereo not drawn),-0.326,-35.5,1.4,-4.0,0.36
COc1ccccc1C(=O)Nc1nnc(-c2ccc(Cl)cc2)o1,1.35,-13.2,28.6,x,x
S=c1[nH]nc(-c2cc(-c3ccccc3)n[nH]2)n1/N=C/c1ccc(Cl)c(Cl)c1,0.304,20.9,x,x,-1.63
CN1CCN(S(=O)(=O)c2ccc(-c3ccccc3)cc2)CC1,-2.47,15.2,1.7,86.2*,x
Cc1onc(C(=O)Nc2sc3c(c2C#N)CCCC3)c1[N+](=O)[O-],0.0898,-10.9,-9.5,20.2,-0.326
CC(C(=O)Oc1ccc2c(c1)OCO2)N1C(=O)c2ccccc2C1=O (stereo not drawn),-0.563,9.0,8.1,-5.1,0.0747
Clc1ccc(-n2ncc3c(NCCN4CCOCC4)ncnc32)cc1,0.732,-46.3,11.3,86.3*,x
CCOC(=O)CCCNC(=O)CCNC(=O)c1ccc(OCC(C)C)cc1,0.681,-4.6,x,x,0.173
COc1ccc(C(Nc2ccc(S(=O)(=O)NCC3CCCO3)cc2)C(=O)NC(C)(C)C)cc1OC (stereo not drawn),0.902,-6.6,-28.4,-8.0,0.945
Cc1ccc(NC2=C/C(=N\S(=O)(=O)c3cccs3)c3ccccc3C2=O)c(C)c1,-0.0221,-15.8,95.9*,100.5*,-2.16
O=c1nc(N/N=C/c2ccccn2)cn[nH]1,0.739,-8.1,18.2,97.5*,x
Nc1[nH]nc2ncc3cc4ccccc4nc3c12,1.85,-26.5,-0.6,3.1,2.09
N#CCn1c(C2CCCCC2)nc2ccccc2c1=O,0.779,0.9,10.3,15.7,-0.0232
Cc1ccc(S(=O)(=O)n2c3ccc(F)cc3c3nc(C)sc32)cc1,0.0115,3.2,78.2*,3.5,-1.33
CCOC(=O)C1CCCN(CCC(=O)Nc2ccc(C)cc2)C1 (stereo not drawn),-1.11,-18.8,-8.9,11.7,x
CN1C(=O)S/C(=C/c2cccnc2)C1=O,x,-4.6,-16.5,4.7,x
O=C(Cc1ccc(Br)cc1)Nc1cccc(Cl)c1,0.802,17.3,18.1,10.0,0.136
O=C(NC1CC1)C1=C[C@@H](c2ccc3c(c2)OCO3)C[C@@H](OCc2ccc(CO)cc2)O1,-0.538,-15.7,-27.0,-5.0,x
CNC(=S)N/N=C(\C)c1ccc(C)c(C)c1,5.14*,3.1,31.2,-8.6,x
COc1ccc(NC(=O)CN2CCc3ccccc3C2)cc1S(=O)(=O)N1CCOCC1,-0.517,-4.1,14.7,69.8*,x
CCc1ccc(OCC(=O)NC(=S)Nc2ccc(C(=O)O)cc2)cc1,-0.24,28.3,x,x,x
CC(C)(C)NC(=O)c1ccc2c(c1)C1C3CCC(C3)C1C(c1ccccc1)N2 (stereo not drawn),0.24,-23.0,46.6,42.8,x
Fc1cccc(CO/N=C/c2c(-c3ccccc3)nc3ccc(Cl)cn23)c1,-0.791,-40.5,14.4,4.2,x
CCCCC(=O)OCC(=O)Nc1cccc(S(=O)(=O)NC2=NCCCCC2)c1,0.248,24.3,16.4,3.6,-0.226
SMILES,KCC2 mod,Calpain2 inh,WT yeast gro inh,L major viab,ROMK mod
CCN(CC(=O)Nc1ccc([N+](=O)[O-])cc1OC)CC(=O)NC(C)(C)C,0.0234,38.2,11.4,71.0*,-0.303
COc1ccc(Cl)cc1NC(=O)CNc1ccccc1CN(C)C1CCCCC1,-1.81,13.2,30.1,95.7*,-2.22
Cc1ccc2nc(N/C(N)=N/S(=O)(=O)c3ccc([N+](=O)[O-])cc3)nc(C)c2c1,0.0178,-65.3,3.1,98.7*,0.173
CC(=O)Nc1ccc(C(O)(C(F)(F)F)C(F)(F)F)cc1,-0.353,-27.6,-1.2,-5.4,x
CC(C)(C)c1ccc(CN2N=C(/C=C/c3ccccc3)CCC2=O)cc1,1.75,10.6,71.7*,1.2,x
Cc1cc(OCCCn2ccnc2)cc(C)c1Cl,-0.339,12.1,66.2*,89.2*,-1.6
O=C(CSc1cccc[n+]1[O-])c1cc2ccccc2o1,7.19*,-16.0,5.1,94.8*,-0.0355
Cc1csc(NC(=O)CSc2nnc3c4ccccc4nc(C(C)(C)C)n23)n1,2,-3.9,-4.9,7.8,x
Cn1c(N/N=C/c2c[nH]c3ccccc23)nc2ccccc21,x,-6.2,-1.2,100.5*,x
CCOC(=O)c1sc(NC(=O)c2cccc(S(=O)(=O)N3c4ccccc4CC3C)c2)cc1C (stereo not drawn),0.896,-278.3,-0.6,61.7*,0.594
COC(=O)c1ccccc1NC(=O)Cn1c(=O)oc2ccc(Cl)cc21,x,23.0,-1.9,-1.4,-0.466
CCc1nn(C(C)C(=O)NCCN2CCN(c3cccc(C)c3C)CC2)c(=O)c2cc3occc3n12 (stereo not drawn),-1.47,3.7,57.8,84.5*,x
Cn1c(N/N=C/c2cc3ccccc3nc2Cl)nc2ccccc21,-0.428,17.1,69.2*,10.8,-2.71
COc1cccc(OC)c1C(=O)NC(=S)Nc1cc(-c2nc3ccccc3[nH]2)ccc1Cl,-2.4,-47.0,22.7,81.3*,-2.1
CC(=O)/C(CN1CCCCC1)=N\O,0.99,-17.5,-3.9,-3.8,x
COc1cccc(/C=C(\CC(=O)O)c2nc3ccccc3s2)c1,0.51,-10.1,-2.4,-4.6,0.0657
COC(=O)c1c(NC(=O)CN2CCC3(O)CCCCC3C2c2ccc(F)cc2)sc(C)c1C (stereo not drawn),-0.126,-29.6,58.9*,77.3*,-0.439
O=C(NCCc1ccccn1)c1cc(-c2cccc3ccccc23)nc2ccccc12,-0.0016,-37.2,-2.8,11.2,x
O=C(NNc1cccc(Cl)n1)c1ccccc1CC[N+](=O)[O-],-0.621,-5.4,-5.0,-9.2,-0.462
COc1ccc(C/C(N)=N/OC(=O)C(c2ccccc2)c2ccccc2)cc1OC,x,-20.6,-23.6,64.6*,x
CC1CCCCN1C(=O)C1CCCCN1S(=O)(=O)c1cccc([N+](=O)[O-])c1 (stereo not drawn),-0.82,-2.7,x,x,x
O=C(NCCNC1CCC(c2ccccc2)CC1)c1cccs1 (stereo not drawn),0.087,9.6,7.2,94.2*,-1.4
CCCOc1cccc(C(=O)Nc2cccnc2)c1,x,-17.3,6.3,1.5,-0.343
CC(C)C(NC(=O)C12CC3CC(CC(C3)C1)C2)C(=O)N/N=C/C1=C(N2CCOCC2)C(=C\c2ccc([N+](=O)[O-])cc2)/CC1 (stereo not drawn),0.664,-84.5,-7.9,97.1*,x
CCc1cc(C(=O)O)c(NC(=O)c2cc(OC)c(OC)c(OC)c2)s1,-1.34,18.7,20.2,22.3,1.47
Cc1ccc(Nc2cc(C)nn2-c2nc(C)cc(C)n2)cc1,0.958,-30.4,75.0*,92.1*,x
Cc1ccc(SCCOCCN2CCc3ccccc3C2)cc1,0.0651,35.9,44.4,92.2*,x
